In PubChem BioAssay AID1159580 (chemical genetic matrix, 2015):
Among all 5,500 compounds or so, about 2,000 (36%) were called active. About 18% were inconclusive and are not listed. Rule as the data show it: active = normalized growth mostly below about 0.91 (no sharp cut-off); inconclusive = no clear call, values can overlap the other calls; inactive = mostly above about 0.92. The list shows a part of the results.

Assay: chemical genetic growth profiling, strain panel (AID 1159580);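 also: tested at 20 µM; growth read once vehicle control cultures reached saturation at 30 °C; 1 = growth at the plate median or of vehicle wells; lower values mean less growth of the strain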
Conditions: growth OD

Measured: normalized growth

CCCCC(=O)N(Cc1ccc(-c2ccccc2-c2nn[nH]n2)cc1)[C@H](C(=O)O)C(C)C
inactive: S. cerevisiae deletion strains, locus YJR066W, strain TOR1, hits give low values 0.959 | S. cerevisiae deletion strains, locus YJR075W, strain HOC1, hits give low values 1 | S. cerevisiae deletion strains, locus YKL009W, strain mrt4, hits give low values 0.968 | S. cerevisiae deletion strains, locus YKL068W, hits give low values 0.964 | S. cerevisiae deletion strains, locus YKL085W, strain MDH1 (second series), hits give low values 0.959 | S. cerevisiae deletion strains, locus YKL085W, strain MDH1, hits give low values 0.959 | S. cerevisiae deletion strains, locus YKL160W, strain elf1, hits give low values 1.01 | S. cerevisiae deletion strains, locus YKL190W, strain CNB1, hits give low values 0.986 | S. cerevisiae deletion strains, locus YKR001C, strain vps1, hits give low values 0.987 | S. cerevisiae deletion strains, locus YKR026C, strain gcn3, hits give low values 0.985 | S. cerevisiae deletion strains, locus YKR091W, strain srl3, hits give low values 0.981 | S. cerevisiae deletion strains, locus YLL001W, strain dnm1, hits give low values 0.993 | S. cerevisiae deletion strains, locus YLL026W, hits give low values 0.998 | S. cerevisiae deletion strains, locus YLL041C, strain sdh2, hits give low values 1 | S. cerevisiae deletion strains, locus YLR027C, strain aat2, hits give low values 0.999 | S. cerevisiae deletion strains, locus YLR039C, strain RIC1, hits give low values 0.963 | S. cerevisiae deletion strains, locus YLR058C, strain SHM2, hits give low values 1 | S. cerevisiae deletion strains, locus YLR102C, strain apc9, hits give low values 0.975 | S. cerevisiae deletion strains, locus YLR113W, strain HOG1, hits give low values 0.987 | S. cerevisiae deletion strains, locus YLR221C, strain rsa3, hits give low values 0.977 | S. cerevisiae deletion strains, locus YLR258W, strain gsy2, hits give low values 0.989 | S. cerevisiae deletion strains, locus YLR262C, strain YPT6 (second series), hits give low values 1 | S. cerevisiae deletion strains, locus YLR262C, strain YPT6, hits give low values 0.981 | S. cerevisiae deletion strains, locus YLR268W, strain sec22, hits give low values 0.977 | S. cerevisiae deletion strains, locus YLR320W, strain mms22, hits give low values 0.993 | S. cerevisiae deletion strains, locus YLR330W, strain CHS5, hits give low values 0.99 | S. cerevisiae deletion strains, locus YLR342W, strain FKS1 (second series), hits give low values 1.01 | S. cerevisiae deletion strains, locus YLR342W, strain FKS1, hits give low values 1.02 | S. cerevisiae deletion strains, locus YLR357W, strain rsc2, hits give low values 0.976 | S. cerevisiae deletion strains, locus YLR370C, strain arc18, hits give low values 1 | S. cerevisiae deletion strains, locus YLR371W, strain rom2, hits give low values 0.977 | S. cerevisiae deletion strains, locus YLR384C, strain iki3, hits give low values 1.01 | S. cerevisiae deletion strains, locus YLR418C, strain cdc73, hits give low values 0.989 | S. cerevisiae deletion strains, locus YML016C, strain PPZ1, hits give low values 0.994 | S. cerevisiae deletion strains, locus YML032C, strain rad52, hits give low values 0.985 | S. cerevisiae deletion strains, locus YML120C, strain ndi1, hits give low values 0.981 | S. cerevisiae deletion strains, locus YML124C, strain tub3, hits give low values 0.985 | S. cerevisiae deletion strains, locus YMR058W, strain fet3, hits give low values 0.982 | S. cerevisiae deletion strains, locus YMR078C, strain ctf18, hits give low values 0.995 | S. cerevisiae deletion strains, locus YMR125W, strain sto1, hits give low values 0.932 | S. cerevisiae deletion strains, locus YMR129W, hits give low values 0.983 | S. cerevisiae deletion strains, locus YMR205C, strain PFK2, hits give low values 0.994 | S. cerevisiae deletion strains, locus YMR223W, strain ubp8, hits give low values 0.994 | S. cerevisiae deletion strains, locus YMR231W, strain pep5, hits give low values 1 | S. cerevisiae deletion strains, locus YMR263W, strain SAP30, hits give low values 0.975 | S. cerevisiae deletion strains, locus YMR307W, strain GAS1, hits give low values 1.04 | S. cerevisiae deletion strains, locus YNL067W, strain RPL9B, hits give low values 0.985 | S. cerevisiae deletion strains, locus YNL071W, strain lat1, hits give low values 0.991 | S. cerevisiae deletion strains, locus YNL128W, strain TEP1, hits give low values 0.969 | S. cerevisiae deletion strains, locus YNL153C, strain GIM3, hits give low values 0.991 | S. cerevisiae deletion strains, locus YNL183C, strain NPR1, hits give low values 0.956 | S. cerevisiae deletion strains, locus YNL209W, strain ssb2, hits give low values 0.989 | S. cerevisiae deletion strains, locus YNL233W, strain BNI4, hits give low values 0.995 | S. cerevisiae deletion strains, locus YNL248C, strain rpa49, hits give low values 0.947 | S. cerevisiae deletion strains, locus YNL250W, strain rad50, hits give low values 0.944 | S. cerevisiae deletion strains, locus YNL271C, strain bni1, hits give low values 0.98 | S. cerevisiae deletion strains, locus YNL298W, strain CLA4, hits give low values 0.971 | S. cerevisiae deletion strains, locus YNL307C, strain MCK1, hits give low values 0.98 | S. cerevisiae deletion strains, locus YNL322C, strain KRE1 (second series), hits give low values 0.988 | S. cerevisiae deletion strains, locus YNL322C, strain KRE1, hits give low values 0.981 | S. cerevisiae deletion strains, locus YNR049C, strain mso1, hits give low values 0.965 | S. cerevisiae deletion strains, locus YNR052C, strain pop2, hits give low values 0.991 | S. cerevisiae deletion strains, locus YOL006C, strain TOP1, hits give low values 1.01 | S. cerevisiae deletion strains, locus YOL012C, strain htz1 1.43 | S. cerevisiae deletion strains, locus YOL147C, strain pex11, hits give low values 0.98 | S. cerevisiae deletion strains, locus YOR001W, strain rrp6, hits give low values 0.988 | S. cerevisiae deletion strains, locus YOR061W, strain CKA2, hits give low values 0.985 | S. cerevisiae deletion strains, locus YOR069W, strain VPS5, hits give low values 0.989 | S. cerevisiae deletion strains, locus YOR070C, strain gyp1, hits give low values 0.994 | S. cerevisiae deletion strains, locus YOR080W, strain dia2, hits give low values 0.988 | S. cerevisiae deletion strains, locus YOR083W, strain WHI5, hits give low values 1.01 | S. cerevisiae deletion strains, locus YOR106W, strain vam3, hits give low values 0.998 | S. cerevisiae deletion strains, locus YOR136W, strain idh2, hits give low values 0.991 | S. cerevisiae deletion strains, locus YOR144C, strain elg1, hits give low values 0.988 | S. cerevisiae deletion strains, locus YOR231W, strain MKK1, hits give low values 0.963 | S. cerevisiae deletion strains, locus YOR265W, strain rbl2, hits give low values 0.999 | S. cerevisiae deletion strains, locus YOR270C, strain vph1, hits give low values 0.997 | S. cerevisiae deletion strains, locus YOR290C, strain snf2, hits give low values 0.962 | S. cerevisiae deletion strains, locus YOR316C, strain cot1, hits give low values 0.98 | S. cerevisiae deletion strains, locus YPL051W, strain arl3, hits give low values 1.01 | S. cerevisiae deletion strains, locus YPL055C, strain LGE1, hits give low values 0.974 | S. cerevisiae deletion strains, locus YPL078C, strain atp4, hits give low values 0.989 | S. cerevisiae deletion strains, locus YPL106C, strain sse1, hits give low values 0.956 | S. cerevisiae deletion strains, locus YPL240C, strain hsp82, hits give low values 1 | S. cerevisiae deletion strains, locus YPL241C, strain CIN2, hits give low values 0.991 | S. cerevisiae deletion strains, locus YPL256C, strain CLN2, hits give low values 0.908 | S. cerevisiae deletion strains, locus YPR119W, strain clb2, hits give low values 0.991 | S. cerevisiae deletion strains, locus YPR141C, strain kar3, hits give low values 0.963 | S. cerevisiae deletion strains, locus YPR163C, strain tif3, hits give low values 0.978 | S. cerevisiae deletion strains, locus YPR167C, strain met16, hits give low values 0.976 | S. cerevisiae deletion strains, strain wtn01, hits give low values 0.96 | S. cerevisiae strains, strain wild type, hits give low values 0.973
